OTUD3 inh = inhibitors of human OTUD3 deubiquitinase. OTU domain-containing protein 3 (Homo sapiens), Q5T2D3. purified OTUD3, Ub-rhodamine fluorescence, 2 h. inhibition, % at 25 µM. 47,000 compounds, 0.7% hits
UCHL1 block = inhibitors of human UCHL1 deubiquitinase; Ubiquitin carboxyl-terminal hydrolase isozyme L1 (Homo sapiens), P09936; 47,000 compounds, 0.2% hits; AID 1645859, 2021; purified UCHL1, Ub-rhodamine cleavage fluorescence; inhibition, % at 20 µM
Target sequence (P09936 whole entry, looked up): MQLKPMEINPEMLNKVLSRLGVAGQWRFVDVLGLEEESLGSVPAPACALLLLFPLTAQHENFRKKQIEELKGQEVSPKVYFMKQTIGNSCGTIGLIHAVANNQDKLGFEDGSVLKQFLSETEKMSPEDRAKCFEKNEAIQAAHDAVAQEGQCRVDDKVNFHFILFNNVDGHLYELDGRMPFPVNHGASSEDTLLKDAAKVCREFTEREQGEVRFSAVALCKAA
Numbers without * were called inactive. Shown is part of a subset that was picked to be rich in hits. No stated cut-off is given here; in the data, active means inhibition above about 30%; inactive means the rest.

SMILES	OTUD3 inh	UCHL1 block
C[C@@H]1/C=C/CC/C=C/C(=O)[C@H](C)[C@@H]2CC[C@@H](C)[C@@](O)(O2)C(=O)C(=O)N2CCCC[C@H]2C(=O)O[C@H]([C@H](C)C[C@@H]2CC[C@@H](O)[C@H](O)C2)CC1	43*	9
COc1ccc(Cn2nnc(-c3cccc(F)c3)n2)cc1F	2	3
CCOC(=O)c1ccc(NC(=O)COc2cccc3c2CCN(Cc2cccnc2)C3=O)cc1	-18	1
O=C(NCc1cccnc1)[C@@H]1CC[C@@H]2[C@@H](CCN2Cc2ccco2)O1	1	1
COc1ccccc1CNC(=O)c1cccc(Nc2nc3ccccc3n3cnnc23)c1	-14	-5
Cc1ccc(NC(=O)Cn2cc(-c3nc(C4CC4)no3)ccc2=O)cc1	26	2
Cc1cc(CSc2ncccc2C(=O)Nc2ccnn2Cc2ccccn2)no1	-6	-3
NS(=O)(=O)c1cc(C(=O)OCC(=O)NC2CCCc3ccccc32)ccc1Cl (configuration not stated)	-1	0
COc1ccc(OCc2nn3c(-c4ccccc4Cl)nnc3s2)cc1	14	0
CC(C)=CCC[C@](C)(O)[C@H]1CC[C@]2(C)[C@@H]1CC[C@@H]1[C@@]3(C)CC[C@H](O)C(C)(C)[C@@H]3CC[C@]12C	6	6
COc1cccc(-n2ccc(=O)c(-c3nc(-c4ccccc4Cl)no3)n2)c1	23	1
COc1ccc(C)cc1NC(=O)c1ccc(-n2nnnc2SC)cc1	14	2
N#Cc1ccc(NC(=O)Nc2cccn(Cc3c(F)cccc3Cl)c2=O)cc1	-10	5
O=C(Nc1ccccc1)C1CCCN(C(=O)c2cc3ccccc3[nH]2)C1 (configuration not stated)	13	1
O=C(COc1nsnc1N1CCOCC1)Nc1ccccc1F	81*	-2
CC(=O)c1cc2c(cc1NC(=O)c1oc3c(c1C)-c1[nH]ncc1CC3)OCO2	0	4
O=S(=O)(c1cccc(F)c1)N1CCN(c2nnnn2-c2ccccc2)CC1	41*	-2
CCc1ccccc1N(CC(=O)NCc1ccncc1)S(C)(=O)=O	5	3
O=C(Cn1c(=O)c2ccccc2n(CC(=O)Nc2cc(Cl)cc(Cl)c2)c1=O)NCc1ccco1	12	0
COc1ccc(NC(=O)c2ccc(-n3nnnc3SC)cc2)cc1Cl	87*	0
c1coc(-c2cc3nc(NCCCn4ccnc4)ccn3n2)c1	-23	-10
Cc1nc(C(=O)N[C@@H](C)C(=O)NCc2ccc3c(c2)OCO3)cc2c1[nH]c1ccccc12	-14	-2
COc1ccc(OC)c(NC(=O)c2ccc(-n3nnnc3SC)cc2)c1	-5	1
COC(=O)Nc1cccn(Cc2c(Cl)cccc2Cl)c1=O	81*	22
COc1cc(C)ccc1NC(=O)COc1cccc2c1OC(C)(C)C2	22	6
SMILES	OTUD3 inh	UCHL1 block
COc1ccc(CCNC(=O)CSc2nnc(CNC(=O)COc3ccc(Cl)cc3)o2)cc1OC	29	2
CCCCc1ccc(-c2cc(C(=O)NCCN3CCOCC3)c3cc(Br)ccc3n2)cc1	30*	-4
Cc1ccc(C(=O)Nc2ccc3nccnc3c2)cc1	6	0
Cc1cc(NC(=O)Cn2c(=O)n(CCc3ccccc3)c(=O)c3ccccc32)n[nH]1	5	-1
CC[C@@H]1CCC[C@H](C)CC[C@@H](O[C@@H]2O[C@@H](C)[C@@H](O)[C@@H](N)[C@H]2O)[C@H](CC)CCCNC1=O	36*	18
CC(C)Cc1cc(-c2nnc3sc(-c4ccco4)nn23)n[nH]1	41*	10
CO[C@H]1C[C@@H]2CC[C@@H](C)[C@@](O)(O2)C(=O)C(=O)N2CCCC[C@H]2C(=O)O[C@@H]([C@H](C)C[C@@H]2CC[C@@H](O)[C@H](OC)C2)CC(=O)[C@H](C)/C=C(\C)[C@@H](O)CC(=O)[C@H](C)C[C@H](C)/C=C/C=C/C=C/1C	-4	10
Cc1cc(C(F)(F)F)n(-c2ccc(NC(=O)Nc3cccc(C(F)(F)F)c3)cc2)n1	31*	6
O=c1ccc(-c2nc(-c3ccncc3)no2)cn1Cc1noc(-c2ccccc2)n1	-11	-13
O=C(COc1nsnc1N1CCOCC1)Nc1ccc(F)c(F)c1	2	2
C=C1Nc2ccccc2C(=O)N1c1cccc(NC(=O)c2ccc(C)c(C)c2)c1	30*	6
Cc1cc(NC(=O)Cn2c(=O)n(Cc3ccco3)c(=O)c3ccc(C(=O)NCCc4ccccc4)cc32)n[nH]1	77*	18
COc1c(O)c(O)c2c(=O)cc(-c3ccc(O)cc3)oc2c1OC	46*	12
COc1c2c(cc3cc(O)c4c(=O)cc(C)oc4c13)CCC2=O	28	7
O=C(c1ccccc1)N1CCC(c2cccc(Cc3cccc(F)c3)n2)CC1	-1	1
CC(C)c1cc2c(c(O)c1O)[C@@]13CCCC(C)(C)[C@@H]1C[C@@H]2OC3=O	28	-1
O=C(NCc1ccc(F)cc1)c1cccc(Nc2nc3ccccc3n3cnnc23)c1	67*	0
